Laboratory results published in PubChem BioAssay (NCI).
About 83,000 compounds went through this panel and 20% of them were active in at least one assay; those are over-represented in the sample as a whole.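 Each cell line was grown in a 96-well plate and treated with one concentration of compound for 48 hours. Values below 10 were considered active.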 Activity calls are given as the source filed them.

What was measured:
Assay in all cases: NCI-60 one-dose screen, 48 h (100 = growth as untreated, 0 = no growth, -100 = all killed)
Conditions in all cases: 10 µM unless noted
[1] = tested on: NCI-H23 lung
[2] = tested on: NCI-H226 lung
[3] = tested on: NCI-H322M lung
[4] = tested on: HOP-62 NSCLC
[5] = tested on: NCI-H460 lung
[6] = tested on: HOP-92 NSCLC
[7] = tested on: NCI-H522 lung
[8] = tested on: A549/ATCC NSCLC
[9] = tested on: 786-0 renal
[10] = tested on: COLO 205 colon

Measured: growth

c1ccc2cc(Cn3cc[n+](Cc4ccc5ccccc5c4)c3)ccc2c1
inactive: [1] 41.6% | [2] 52.1% | [3] 62.8% | [4] 42.1% | [5] 39.6% | [8] 67.6% | [9] 52.2%
active: [6] -13.3% | [7] -11.7% | [10] -73.9%

COC(=O)CNC(=O)c1ccc(NC(=O)c2[nH]c(C)c(Cl)c2Cl)c(O[C@H]2CCNC2)c1
inactive: [1] 98.7% | [2] 104% | [3] 109% | [4] 95.6% | [5] 108% | [6] 99% | [7] 97.7% | [8] 105% | [9] 102% | [10] 110%

N#C/C(Sc1nc2sc3c(c2c(=O)n1Cc1ccccc1)CCCC3)=C1/SC=C(c2ccc(Cl)cc2)N1c1ccccc1
inactive: [1] 86.6% | [2] 106% | [3] 84.5% | [4] 78.8% | [5] 90.6% | [6] 68.6% | [7] 89.7% | [8] 100% | [9] 87.4% | [10] 104%

CN(C)c1ccc(/C=N/NC(=O)CSc2nc3sc4c(c3c(=O)n2-c2ccccc2)CCCCC4)cc1
inactive: [1] 29.7% | [2] 96.5% | [3] 44.9% | [4] 21.5% | [6] 50.3% | [7] 21.2% | [9] 45% | [10] 33.8%
active: [5] 1.49% | [8] 6.63%

C#CCOc1cccc(Nc2c(Cl)c(CCl)nc3ccc(Oc4ccccc4)cc23)c1
active: [7] -6.45%
inactive: [1] 64.2% | [2] 72.3% | [3] 83.7% | [4] 93.1% | [5] 96.2% | [6] 64.2% | [8] 90.7% | [9] 17.7% | [10] 83.2%

COc1ccc(NC(=O)CSc2oc(-c3ccccc3)nc2S(=O)(=O)c2ccc(Cl)cc2)c(OC)c1
inactive: [1] 73% | [3] 83% | [4] 51% | [5] 44.7% | [6] 39.6% | [7] 41.4% | [8] 49.2% | [9] 35.7% | [10] 82.4%
active: [2] 1.45%

CNC(=O)c1cc(Oc2cccc3nc(NC(=O)Nc4ccc(F)cc4F)ccc23)ccn1
active: [4] 0.65% | [8] 8.57% | [9] -48.7%
inactive: [1] 42.7% | [2] 49.7% | [3] 33% | [5] 13.7% | [6] 41.4% | [7] 46% | [10] 37.9%

COC(=O)c1ccc(-n2cc(CCCOS(=O)(=O)c3ccc(F)cc3)nn2)cc1
inactive: [1] 98.1% | [2] 97.9% | [3] 102% | [4] 106% | [5] 102% | [6] 100% | [7] 93.7% | [8] 97% | [9] 97.1% | [10] 107%

COC(=O)c1c(C)nc(C)c2c1C(=O)C(Br)=C(NCCN1CCOCC1)C2=O
inactive: [1] 89% | [2] 107% | [3] 96.2% | [4] 133% | [5] 88.6% | [6] 118% | [7] 102% | [8] 98.6% | [9] 101% | [10] 56.5%

CC(C)=CCC[C@](C)(O)C1CC[C@]2(C)[C@@H]1CC[C@@H]1[C@@]3(C)CC/C(=N\OCCC#N)C(C)(C)[C@@H]3CC[C@]12C (stereo not given in full)
inactive: [1] 72.5% | [2] 68% | [3] 98.8% | [4] 89.5% | [5] 79.6% | [6] 105% | [7] 68.7% | [8] 76.2% | [9] 86.2% | [10] 83.9%

O=C1c2ccccc2-c2c1c1ccncc1c(=O)n2CCCn1ccnc1
inactive: [1] 51.8% | [2] 54.4% | [3] 83.8% | [4] 39.9% | [5] 21.8% | [6] 78.5% | [7] 29.6% | [8] 56.3% | [9] 55.4% | [10] 56.4%

C#Cc1c(I)n(C2OC(CO[Si](C)(C)C(C)(C)C)C3OC(C)(C)OC32)c(=O)[nH]c1=O (stereo not given)
inactive: [1] 85.7% | [2] 98.1% | [3] 113% | [4] 97% | [5] 114% | [7] 101% | [8] 92.6% | [9] 93.9%
active: [6] -80.9% | [10] -88.2%

CC(=O)OCC(=O)O[C@@H]1C[C@]2(C(C)C)O[C@@]1(C)[C@@H]1CC[C@@H](C)[C@H]1[C@@H]2OC(=O)/C=C/c1ccccc1
inactive: [1] 89.7% | [2] 68.4% | [3] 84.8% | [4] 86.7% | [5] 90.2% | [6] 67.4% | [7] 78.1% | [8] 71.7% | [9] 66.3% | [10] 97.5%

Cc1ccc(-c2nc(C#N)c(S(=O)(=O)n3nc(C)cc3N)o2)cc1
inactive: [1] 90.7% | [2] 94.1% | [3] 91% | [4] 103% | [5] 99.7% | [6] 72.8% | [8] 99.4% | [9] 78%
active: [7] -15.8% | [10] -32.3%

O=C1OCC2=C1C(c1cccc(F)c1)c1cc3c(cc1N2CCO)CCC3 (stereo not given)
inactive: [1] 24.7% | [2] 39.6% | [3] 40.9% | [4] 26.2% | [6] 58.5% | [7] 11.6% | [8] 17.3% | [9] 32.3%
active: [5] 6.75% | [10] -25.6%

CCC(=C(c1ccc(OCCN(CC)CC)cc1)c1ccc(OCCN(CC)CC)cc1)c1ccc(Cl)cc1
inactive: [1] 68.7% | [2] 109% | [6] 33.5%
active: [3] -8.03% | [4] -27% | [5] -81.4% | [7] -39.4% | [8] -75% | [9] -95.4% | [10] -69%

CC1=NC(=S)NC(c2ccccc2)/C1=C1/CC(c2ccccc2O)NN1 (stereo not given)
inactive: [1] 92.5% | [2] 97% | [3] 101% | [4] 92.7% | [5] 104% | [6] 84.5% | [7] 96.3% | [8] 100% | [9] 100% | [10] 105%

CCCS(=O)(=O)Nc1cccc(Nc2ncnc3cc(NC(=O)CCl)ccc23)c1Cl
active: [1] -52.2% | [2] -18.3% | [3] 3.52% | [4] -77.3% | [5] -41.1% | [6] -85.9% | [7] -60% | [8] -5.2% | [9] -88.2% | [10] -68.9%

C[C@@H]1N=C(c2ccc(Cl)cc2Cl)Nc2nc3ccccn3c2C1=O
inactive: [1] 61.4% | [2] 75.7% | [3] 63.7% | [4] 52.6% | [5] 18.7% | [6] 55.9% | [7] 28.9% | [8] 40.6% | [9] 73.2% | [10] 22.3%

CCCC[N+]1(C)CCN=C1Cc1ccccc1 (stereo not given)
inactive: [1] 101% | [2] 97.6% | [3] 99.9% | [4] 105% | [5] 110% | [6] 90.9% | [7] 88.5% | [8] 87.8% | [9] 101% | [10] 111%

Cc1ccc(NC(=O)c2ccc(Nc3ncnc4c3cnn4-c3cccc(F)c3)cc2)cc1
inactive: [1] 99.6% | [2] 96.5% | [3] 103% | [4] 94.7% | [5] 102% | [6] 102% | [7] 96% | [8] 99.9% | [9] 95.8% | [10] 109%

COc1ccc(S(=O)(=O)Oc2ccc(-c3sc4cc(OS(=O)(=O)c5ccc(OC)cc5)ccc4c3C(=O)c3ccc(OCCN4CCCCC4)cc3)cc2)cc1
inactive: [1] 104% | [2] 104% | [3] 98.5% | [4] 95.8% | [5] 105% | [6] 108% | [7] 91.4% | [8] 88.2% | [9] 93% | [10] 109%

CC(=O)c1c(/C=C/c2ccc(C)cc2)c2ccccc2[nH]c1=O
inactive: [1] 86.5% | [2] 63% | [3] 91.2% | [4] 89.4% | [5] 91.3% | [6] 73.1% | [7] 84.6% | [8] 85.4% | [9] 97.8% | [10] 105%

CN(Cc1ccccc1)c1nc(Cl)c(C2CC(c3ccc(Cl)cc3)=NN2c2cc(Cl)cc(Cl)c2)s1 (stereo not given)
inactive: [1] 94.3% | [2] 102% | [3] 102% | [4] 91.6% | [5] 106% | [6] 91.6% | [7] 91.3% | [8] 95% | [9] 93.8% | [10] 105%

CCc1ccc(Cc2cnc(NC(=O)c3cc(C)oc3C)s2)cc1
inactive: [1] 52.8% | [2] 66.3% | [3] 56.8% | [4] 56.9% | [5] 18.6% | [6] 45% | [7] 19.6% | [8] 34.7% | [9] 41.2% | [10] 48.6%

Cc1ccc(C2=Nc3c(N)nc(N)nc3NC(c3cccc(Nc4ccnc5cc(C(F)(F)F)ccc45)c3)C2)cc1 (stereo not given)
inactive: [1] 39.4% | [2] 80.7% | [3] 54.8% | [4] 34.1% | [5] 11.7% | [6] 28.3% | [7] 11.9% | [8] 30.1% | [9] 20.9%
active: [10] 7.09%

N#C/C(=C\c1cccc2cnccc12)N1N=NC2C=CC=CC21 (stereo not given)
inactive: [1] 48.5% | [2] 68.7% | [3] 67.2% | [4] 79.9% | [5] 40.8% | [7] 14.1% | [8] 64.2% | [9] 53.1% | [10] 47.4%
active: [6] -14.6%
